Pf growth 48h: Primary qHTS for delayed death inhibitors of the malarial parasite plastid, 48 hour incubation; P. falciparum luciferase growth in erythrocytes, 48 h; Potency, µM (top dose mostly 28.7 µM), most hits filed as inhibitors; 310,000 compounds, 5.9% hits; AID 504832, 2011
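A one-generation exposure of luciferase-tagged malaria parasites in RPMI 1640/Albumax erythrocyte culture, 37 C and 5% CO2. Inhibition is inferred from decreased luminescence after adding detection reagent.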
Pf growth 96h: Primary qHTS for delayed death inhibitors of the malarial parasite plastid, 96 hour incubation; Potency, µM (series often up to 28.7 µM), actives largely listed as inhibitors; 320,000 compounds, 6.9% hits; AID 504834, 2011; P. falciparum luciferase reporter growth, 96 h
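P. falciparum expressing integrated firefly luciferase grown in erythrocytes (2% hematocrit, 0.05% parasitemia final) with compounds for 96 hours at 37 C, 5% CO2. Growth inhibition read as loss of luminescence after adding luciferase detection reagent.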
CHX counter: Cycloheximide Counterscreen for Small Molecule Inhibitors of Shiga Toxin; cell reporter, cycloheximide protein synthesis inhibition counterscreen; max response, %; 300,000 compounds, 12% hits; in the data active = max response mostly above about 13%, no sharp cut-off; inactive = mostly below about 14%; also: read at 38.3 µM for the half of the compounds with a filed dose
Marburg entry inh: qHTS for inhibitors of binding or entry into cells for Marburg Virus; Marburg virus pseudotyped entry inhibition, cell reporter; Potency, µM (series often up to 37.8 µM), most hits filed as inhibitors; 300,000 compounds, 1.8% hits; calls by dose curve; tested in HEK293 cells
LASV entry inh: qHTS for Inhibitors of binding or entry into cells for Lassa Virus. Lassa virus pseudotype entry inhibition, cell reporter. 300,000 compounds, 1.2% hits. Potency, µM (doses to about 37.9 µM), usual class: inhibitors; calls by dose curve; tested in HEK293 cells; also: nearly all actives have a fitted effect of over 50% in size
Shiga inhibitor: A qHTS for Small Molecule Inhibitors of Shiga Toxin; AID 2315, 2010; Vero cells, Shiga toxin protein synthesis inhibition reporter; 290,000 compounds, 9.2% hits; inhibition, % at 38.7 µM; in the data active = inhibition mostly above about 28%, no sharp cut-off; inactive = mostly below about 43%
Each line names hits and unclear results; the compound was inactive in the other large screens. This is a sample that favours compounds with a hit; in the whole collection about 19% have one here. Unless noted, calls follow the shape of the dose curve; as a rule, active = well fitted inhibition curve with a large enough effect; inconclusive = small, poorly fitted or top-dose-only effect, or another doubt; inactive = no such curve, though single readings can be large or run the other way.

O=c1cc(-c2ccccc2[N+](=O)[O-])oc2ccccc12	Marburg entry inh inconclusive, LASV entry inh inconclusive
O=C(Cc1ccccc1)Nc1cc2c(cc1Cl)OCCCO2	CHX counter 59, Shiga inhibitor 75
CCOC(=O)c1c(C)[nH]c(C(=O)COC(=O)COc2ccccc2C=O)c1C	none
Fc1ccc(/C=N/n2cnn(Cc3ccccc3Cl)c2=S)cc1	none
CCn1c(-c2cc(-c3ccccc3OC)nc3ccccc23)n[nH]c1=S	Pf growth 48h 2.6µM, Pf growth 96h 3.3µM
COc1ccc(S(=O)(=O)Nc2ccccc2C(=O)NCc2ccco2)cc1	none (no result: Pf growth 48h)
Cc1ccc(C(=O)NC2CCCCCCC2)cc1S(=O)(=O)N1CCOCC1	Pf growth 48h inconclusive, Pf growth 96h 9.28µM, Marburg entry inh inconclusive (no result: CHX counter, Shiga inhibitor)
CCOC(=O)C1CCCN(C(=S)Nc2ccc(OC)cc2)C1 (stereo unspecified)	none (no result: Marburg entry inh, LASV entry inh)
COc1ccc(C(=O)Nc2ccc(C(=O)OCC(=O)c3ccccc3)cc2)cc1	CHX counter 19, Marburg entry inh inconclusive, LASV entry inh inconclusive
Cc1cc(NCc2ccccc2)nc(N2CCOCC2)n1	Pf growth 96h inconclusive
COC(=O)c1cccc(C(=O)N2CCCC(CCC(=O)N(C)CCc3ccccn3)C2)c1 (stereo unspecified)	Pf growth 48h inconclusive
OCCc1ccc(O)c(-n2nc3ccccc3n2)c1	CHX counter 22, Marburg entry inh inconclusive, Shiga inhibitor 59
COc1ccccc1C(=O)Nc1nc2ccccc2s1	Pf growth 48h inconclusive, Pf growth 96h inconclusive (no result: Marburg entry inh, LASV entry inh, Shiga inhibitor)
COc1cc2c(cc1OC)C(c1ccccc1)N(C(=O)c1ccccc1)CC2 (stereo unspecified)	Pf growth 48h inconclusive (no result: Marburg entry inh, LASV entry inh, Shiga inhibitor)
O=C(Nc1ccccc1)O/N=C/c1ccncc1	Pf growth 96h inconclusive, CHX counter 17, LASV entry inh inconclusive
CCOC(=O)N1CCc2c(sc3c2c(=O)n(Cc2ccccc2)c(=O)n3Cc2c(F)cccc2Cl)C1	none (no result: Pf growth 48h, Pf growth 96h, CHX counter, Shiga inhibitor)
O=C(CCNC(=O)c1ccccc1Cl)NCCCSc1ccccc1	none (no result: CHX counter, Marburg entry inh, LASV entry inh, Shiga inhibitor)
COc1ccc(C(=O)NC(=S)Nc2ccc(Cc3ccncc3)cc2)cc1	Pf growth 48h inconclusive, Marburg entry inh inconclusive, LASV entry inh inconclusive
CCOc1ccccc1C=NNC(=O)c1cccc2ccccc12	none (no result: Pf growth 48h, Pf growth 96h, CHX counter, Shiga inhibitor)
Nc1nnc(SCCOc2ccc(Br)cc2)s1	CHX counter 18.4, Marburg entry inh inconclusive (no result: Pf growth 96h)
COc1cc2ccccc2cc1C(=O)N1CC(C)OC(C)C1 (stereo unspecified)	none (no result: Pf growth 48h, Pf growth 96h, CHX counter, Shiga inhibitor)
COc1ccc(NC(=O)c2cccc(N3C(=O)C4C5C=CC(C5)C4C3=O)c2)cc1 (stereo unspecified)	none
C[C@@H]1CC=C[C@H]2[C@H]1C(=O)N(Cc1ccccc1)[C@H]2c1ccc(Br)cc1F	Pf growth 48h inconclusive (no result: Marburg entry inh, LASV entry inh)
S=C1SCN(CC2CC2)CN1CC1CC1	Pf growth 48h inconclusive, Pf growth 96h 5.2µM
CC(=O)c1cc(-c2ccccc2)n(CC(=O)NCCc2ccc(C)cc2)c1C	none (no result: Pf growth 48h, Pf growth 96h, CHX counter, Marburg entry inh, Shiga inhibitor)
Cc1ccc(Cn2ccc(NC(=O)c3cc(-c4ccc5c(c4)OCO5)on3)n2)cc1	none
CC(C)Sc1ncc(Cl)c(C(=O)N(Cc2ccc(F)cc2)C2CCS(=O)(=O)C2)n1 (stereo unspecified)	none (no result: Pf growth 48h, Pf growth 96h, CHX counter, Shiga inhibitor)
COc1cc(/C=C2\CCC(C3CCCC3)C2=O)ccc1OC(C)C (stereo unspecified)	Pf growth 48h 2.08µM, Pf growth 96h inconclusive
CCCn1c(SCc2nc3ccccc3s2)n[nH]c1=O	CHX counter 53, Shiga inhibitor 90
COc1ccc(C2c3[nH]c4ccccc4c3CCN2C(=O)c2cc3ncccn3n2)c(F)c1 (stereo unspecified)	Pf growth 48h 13µM, Marburg entry inh inconclusive, LASV entry inh inconclusive
O=C(Nc1cccnc1)c1cccc(S(=O)(=O)N2CCc3ccccc32)c1	Pf growth 48h 10µM, Pf growth 96h 3.3µM
COc1cccc(Nc2nc(-c3cccnc3)cs2)c1	CHX counter 53, Shiga inhibitor 57 (no result: Marburg entry inh, LASV entry inh)
OCn1c2ccccc2c2ccccc21	none (no result: Marburg entry inh, LASV entry inh)
CCOC(=O)c1c(C)[nH]c(C)c1C(=O)COC(=O)/C=C/c1cccc(F)c1	Pf growth 48h inconclusive, Pf growth 96h inconclusive
CCOC(=O)Cc1c(C)nc2cc(-c3ccc(C)cc3)[nH]n2c1=O	CHX counter 15
COc1ccc(-c2cc(C(=O)O)nc3ccc4ccccc4c23)cc1OC	Pf growth 96h inconclusive, CHX counter 18, Shiga inhibitor 41
COc1ccccc1-c1ccc(SCc2cccc(F)c2)nn1	CHX counter 30.0, Shiga inhibitor 66.4
O=C(c1ccccc1)n1ccc2ccccc21	CHX counter 31, Shiga inhibitor 137
COc1ccc(OC)c2sc(NNC(=O)COc3ccccc3)nc12	none (no result: Marburg entry inh, LASV entry inh)
Cc1cccc(NC(=O)c2cnc3scc(C)n3c2=O)c1	CHX counter 19, Shiga inhibitor 26 (no result: Marburg entry inh, LASV entry inh)
Cc1cccc(NC(=O)Nc2cc(C)cc(C)n2)c1	CHX counter 65, Shiga inhibitor 148 (no result: Marburg entry inh, LASV entry inh)
O=C(CSc1nc2ccccc2[nH]1)Nc1cc(C(F)(F)F)ccc1N1CCOCC1	Pf growth 48h inconclusive, Pf growth 96h 5.2µM
CCOc1ccc(CC(=O)Nc2c(C(N)=O)oc3ccccc23)cc1OCC	Pf growth 48h inconclusive, Pf growth 96h 11.7µM, LASV entry inh inconclusive
Cc1ccc(-n2cc(CN(C)Cc3nccn3C)c(-c3ccc(F)cc3)n2)cc1	Pf growth 48h 8.3µM, Marburg entry inh inconclusive, LASV entry inh inconclusive
O=C(COC(=O)c1ccco1)NCC1CCCCC1	none (no result: CHX counter, Shiga inhibitor)
Cc1ccc(Cn2ccc(NC(=O)c3noc4c3CCCCC4)n2)cc1	Marburg entry inh inconclusive

Screening results deposited in PubChem by National Center for Advancing Translational Sciences (NCATS).
